# Screening data (PubChem BioAssay)
# IL1B secr inh: qHTS for Inhibitors of Inflammasome Signaling: IL-1-beta AlphaLISA Primary Screen | 360,000 compounds, 4.7% hits | THP-1 LPS/ATP IL-1B secretion, AlphaLISA, 16 h; hits give low values | AID 743279, 2014 | activity change, % at 57.5 µM; in the data active = activity change below about -50%; inconclusive = mostly about -30% to -49%
#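 THP-1 cells pretreated 1 hr with compounds (up to 57.5 uM final), then stimulated with LPS (250 ng/mL final) plus ATP (1.25 mM final); secreted IL-1B measured by AlphaLISA after 16 hr, decreased signal indicating inhibition.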
# TDP1 cell CPT: qHTS for Inhibitors of human tyrosyl-DNA phosphodiesterase 1 (TDP1): qHTS in cells in presence of CPT | chicken DT40 Tdp1-/-;hTDP1 cells + 20 nM CPT, ATP luminescence, 48 h | AID 686979, 2013 | Potency, µM (doses to about 46.2 µM), usual class: inhibitors | 420,000 compounds, 12% hits; note: nearly all actives have a fitted effect of over 55% in size
#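 Cell growth measured by CellTiter-Glo luminescence after a minimum 48 h, 37 C compound exposure with 20 nM CPT in Tdp1-knockout DT40 cells stably expressing hTDP1, seeded 400/well; qHTS titration format.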
# HT1080 IDH1KD tx: qHTS for induction of synthetic lethality in tumor cells producing 2HG: qHTS for the HT-1080-IDH1KD cell line; HT-1080 IDH1 knockdown viability, ATP luminescence, 48 h; Potency, µM (top dose mostly 46.1 µM), usual class: cytotoxic; 360,000 compounds, 2% hits; AID 686971, 2013
#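 Knockdown cells (IDH1KD HT-1080) received compounds 2 h after plating at 750 cells/well and were kept 48 h at 37 °C in 5% FBS RPMI. A CellTiter-Glo luminescence read gave % activity for curve fitting.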
# TDP1 cell noCPT: qHTS for Inhibitors of human tyrosyl-DNA phosphodiesterase 1 (TDP1): qHTS in cells in absence of CPT | DT40 Tdp1-/- hTDP1 cells, no CPT, ATP luminescence, 48 h | Potency, µM (doses to about 46.2 µM), actives largely listed as inhibitors | 420,000 compounds, 15% hits; note: nearly all actives have a fitted effect of over 55% in size
#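 Compound effects on proliferation are scored in DT40 Tdp1-/-;hTDP1 cells in the absence of CPT. ATP levels (CellTiter-Glo luminescence) are recorded after a ≥48 hr, 37 °C incubation.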
# HT1080-NT tox: qHTS for induction of synthetic lethality in tumor cells producing 2HG: qHTS for the HT-1080-NT fibrosarcoma cell line; Potency, µM (top dose mostly 46.1 µM), hits mostly cytotoxic; 360,000 compounds, 1.6% hits; HT-1080-NT fibrosarcoma viability, CellTiter-Glo ATP luminescence, 48 h;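 note: NT is the 2HG producing partner of a matched IDH1 knockdown line; nearly all actives have a fitted effect of over 55% in size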
#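 A 48-hour cytotoxicity screen used HT-1080-NT cells plated 2 hours before compound delivery. ATP-based CellTiter-Glo luminescence measured viability, normalized to DMSO and no-cell controls.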
# Numbers stand for hits; 0 = inactive; ? = inconclusive; - = not tested or not shown; [ ] = dose if it differs, or a comment. In the library only some 19% were active in any assay of this set; here they are far more common. Unless noted, calls come from the whole dose curve; as a rule, active = well fitted curve in the direction sought with a large enough effect; inconclusive = small, poorly fitted or top-dose-only effect, or another doubt; inactive = no such curve, though single readings can be large; an effect the other way counts as inactive or inconclusive.
SMILES,IL1B secr inh,TDP1 cell CPT,HT1080 IDH1KD tx,TDP1 cell noCPT,HT1080-NT tox
O=C(Nc1cccc(NC(=O)c2c(F)cccc2F)n1)c1c(F)cccc1F,0,0,0,?,0
COc1ccc(OC)c(C2SCCN2S(=O)(=O)c2cccc(C(F)(F)F)c2)c1 (stereo unspecified),?,16.4µM,0,?,0
Cc1ccc(CNC(=O)NC23CC4CC(CC(C4)C2)C3)cc1,0,23.1µM,0,?,0
Cn1c(=O)[nH]c(=O)c2c1nc(N1CCCCCC1)n2CCCSc1nc2ccccc2o1,0,?,0,29µM,0
CC1CCCN(c2nc3c(c(=O)n(C)c(=O)n3C)n2Cc2ccccc2)C1 (stereo unspecified),0,?,0,23.1µM,0
CC1(C)Cc2c(C#N)c(N3CCN(C(=O)c4ccco4)CC3)nc(-c3ccco3)c2CS1,0,0,0,?,0
COc1ccc(S(=O)(=O)NC(C)C(=O)N2CCCC2)cc1C (stereo unspecified),0,0,0,0,0
O=C(Nc1cc(Cl)ccc1O)c1snnc1-c1ccccc1,-90,13µM,?,16µM,0
C/C(=N\NC(=O)c1ccc(Br)cc1)C1C(=O)c2ccccc2C1=O,0,?,1µM,0,2.2µM
CCOC(=O)C1CCC2(CC1)C(C#N)=C(N)Oc1n[nH]c(C)c12 (stereo unspecified),0,0,0,0,0
CCn1c(=N)c(C(=O)NC2CCCCC2)cc2c(=O)n3cc(C)ccc3nc21,-,0,-,0,-
CN(CCCOc1ccccc1Br)Cc1ccccc1,0,0,0,?,0
Cc1ccc(C(=O)OCC(=O)Nc2ccccc2)cc1NC(=O)c1ccco1,0,0,0,0,0
O=C(c1ccc2c(=O)n(CCc3ccccc3)c(=O)[nH]c2c1)N1CCN(c2ccc(F)cc2)CC1,0,12µM,0,13µM,0
CN(C)S(=O)(=O)c1ccc(Cl)c(NC(=O)COc2ccccc2[N+](=O)[O-])c1,0,?,0,3.26µM,0
COc1ccc(N2CCN(C(=O)c3cc4c(-c5ccccc5F)nn(C)c4s3)CC2)cc1,-,?,-,9.2µM,-
C[C@H](NC(=O)c1[nH]cnc1C(=O)Nc1ccon1)c1ccccc1,0,?,0,?,0
CSc1ccccc1OCc1cc(C(=O)N2CCN(C)C(c3ccccc3)C2)no1 (stereo unspecified),0,21µM,0,0,0
Cc1ccc(N2C(=O)N(CC(=O)Nc3ccc(C)c(C)c3)C(=O)C2C)cc1 (stereo unspecified),?,0,0,?,0
O=C(CCCCCn1c(=O)[nH]c2ccsc2c1=O)NCc1ccc2c(c1)OCO2,0,0,0,0,0
CCN(CC)CCCn1c2c(c(SCC(=O)Nc3nc4ccccc4s3)nc1=O)CCC2,-51.2,0,0,?,0
COc1nc2c(C)cccc2cc1-c1noc(-c2ccco2)n1,0,0,0,0.146µM,0
COC(=O)c1cccc(N(CC(=O)NC2CCCCC2)C(=O)CNC(=O)c2cccs2)c1,0,0,0,0,0
CCC(C)c1ccc(NC(=O)COC(=O)c2nc3nccc(C)n3n2)cc1 (stereo unspecified),0,0,0,?,0
C=CCNc1nc(-c2ccccc2)c(C(=O)OCC)cc1C#N,0,?,?,10.3µM,?
SMILES,IL1B secr inh,TDP1 cell CPT,HT1080 IDH1KD tx,TDP1 cell noCPT,HT1080-NT tox
CN(C)S(=O)(=O)N1CCC(Oc2cccc(C(=O)NCCC3=CCCCC3)c2)CC1,0,16µM,0,?,0
COc1c(O)cc2oc3cc(O)c(CC=C(C)C)c(O)c3c(=O)c2c1CC=C(C)C,-,19µM,-,12µM,-
CCC(SC1=N/C(=C/c2ccccc2OC)C(=O)N1c1ccccc1)C(=O)Nc1cc(C)on1 (stereo unspecified),0,11.6µM,0,8.2µM,0
COc1ccc(C(=O)C2CCCN(C(=O)c3cc(C4CC4)[nH]n3)C2)c(C)c1 (stereo unspecified),0,?,0,?,0
Cc1ccccc1CN1CCN(C(=O)CC(C)C)CC1,0,0,0,0,0
COc1ccc(NCc2n[nH]c(=O)c3ccccc23)cc1,0,?,0,?,0
CC(C)CCOc1ccc(C(=O)O)cc1,0,0,0,0,0
CCCc1cc(=O)oc2c(C)c(OCC(=O)NC3CCN(Cc4ccccc4)CC3)ccc12,0,18µM,0,?,0
CN(CC(=O)Nc1ccc(S(=O)(=O)N2CCCC2)cc1)Cc1cccc(Cl)c1Cl,0,16µM,0,?,0
O=C(c1ccccc1)N1CCN(CCc2ccncc2)CC1,-,0,-,0,-
CC(=O)OC1CC[C@@]2(C)C(CC[C@@]3(C)C2CC=C2C4CC(C)(C)CC[C@]4(C)CC[C@@]23C)C1(C)C (stereo partly specified),-,0,-,0,-
COC(=O)CCCC1=CC2=C(c3ccccc3)C(=O)C(C)(OC(=O)C3CCCC3)C(=O)C2=CN1CCc1c[nH]c2ccccc12 (stereo unspecified),0,?,0,?,0
Cc1cc(C)c2cc(CN(Cc3ccc4c(c3)OCO4)Cc3nnnn3Cc3ccco3)c(=O)[nH]c2c1,-61.8,?,0,?,0
COc1ccc(CNC(=O)CN(Cc2ccc(C)cc2)C(=O)c2csnn2)cc1,0,0,0,0,0
Oc1ccc(NCc2ccccc2OCc2ccccc2)cc1,-73.6,18.4µM,?,23.1µM,0
COc1ccc(S(=O)(=O)N(C)C)cc1NC(=O)Cc1ccc(S(=O)(=O)N2CCOCC2)s1,0,13µM,0,?,0
O=C1CCCN1c1ccc(S(=O)(=O)NCc2ccc(F)cc2)cc1,0,21µM,0,?,0
COc1cccc(C(=O)Oc2c(Br)cc(Br)cc2/C=N/NC(=O)c2cc(C)[nH]n2)c1,0,6.5µM,?,9.2µM,?
Cn1cnc2c(=O)oc3ccc(S(=O)(=O)Nc4ccc(F)cc4)cc3c21,-,0,-,0,-
CCOC(=O)c1sc(-c2ccc(Cl)cc2Cl)nc1O,0,26µM,0,18µM,0
CCOC(=O)C1(CCOc2ccccc2)CCN(Cc2ccc(OCCO)cc2)CC1,?,?,?,?,0
O=C1C(Cl)=C(Nc2cccc(O)c2)C(=O)N1Cc1ccccc1,-98,23µM,?,?,?
CCOC(=O)C1=C(C)NC(C)=C(C(=O)OCC)C1C,0,0,0,0,0
Cn1c(SCCOc2ccccc2F)nc2ccccc2c1=O,0,18µM,0,16µM,0
CCN(CC)c1cc2c(cc1F)c(=O)c(S(=O)(=O)c1ccccc1)cn2C,-,0,-,?,-
Cn1c(C2=C(O)CN(Cc3ccccc3)C2=N)nc2ccccc21,0,0,0,0,0
COc1ccc(/C=N\NC(=O)c2nn(C)cc2Cl)cc1CN1CCOCC1,0,0,0,0,0
